Test results taken from PubChem BioAssay (NCI).
Where “and” joins values, the source holds several entries; their conditions need not be identical. Equal values may be shown once. About 79,000 compounds went through this panel and 15% of them were active in at least one assay; those are over-represented in the sample as a whole. A structure can be active in one record and inactive in another. Calls of active or inactive are those of the source. Cut-off read from the data, not from the text of the source: active = growth inhibition above about 70%; inactive = the rest.

Experiments:
[1] = NCI Yeast Anticancer Drug Screen. Data for the rad52 strain (AID 147);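 note: 0% = growth of vehicle-treated control cultures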; conditions: S. cerevisiae rad52 mutant growth inhibition, stronger effect = higher value
How it was run: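 The repair-mutant yeast strain was incubated with compounds, then growth was read and inhibition derived relative to vehicle.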

[2] = NCI Yeast Anticancer Drug Screen. Data for the wt1 strain (AID 149);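 note: 0% = growth of vehicle-treated wt1 cultures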; conditions: S. cerevisiae wt1 strain (SPY 50644) growth inhibition, stronger effect = higher value
How it was run: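 Measured: growth of wt1 yeast under compound versus vehicle treatment, reported as inhibition.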

[3] = NCI Yeast Anticancer Drug Screen. Data for the rad50EPP+ strain (AID 151);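 note: 0% = growth of vehicle-treated control cultures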; conditions: S. cerevisiae rad50 mutant strain, stronger effect = higher value
How it was run: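 Vehicle-normalised growth inhibition; rad50EPP+ yeast strain, altered in DNA damage repair, compound-treated.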

[4] = NCI Yeast Anticancer Drug Screen. Data for the mgt1 strain (AID 153); conditions: S. cerevisiae mgt1 mutant growth inhibition, stronger effect = higher value
How it was run: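 Vehicle-normalized growth inhibition is determined in mgt1 yeast, a strain selected for a defined alteration in DNA repair or cell cycle control.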

[5] = NCI Yeast Anticancer Drug Screen. Data for the rad50 strain (AID 155);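 note: 0% = growth of vehicle-only cultures of the same strain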; conditions: S. cerevisiae rad50 strain growth inhibition, stronger effect = higher value
How it was run: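 Growth of the mutant yeast was measured after compound exposure and referenced to vehicle-treated cultures.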

[6] = NCI Yeast Anticancer Drug Screen. Data for the mec2-1 strain (AID 157); conditions: S. cerevisiae mec2-1 strain, stronger effect = higher value
How it was run: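 Mutant yeast (mec2-1) grown with compound; growth inhibition relative to vehicle control reported.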

[7] = NCI Yeast Anticancer Drug Screen. Data for the rad14 strain (AID 159);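 note: 0% = growth of vehicle-treated control cultures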; conditions: S. cerevisiae rad14 strain growth inhibition, stronger effect = higher value
How it was run: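 Here, inhibition of yeast growth was measured after compound exposure, using a strain with a genetic defect in DNA damage repair and vehicle-treated cultures as the reference.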

[8] = NCI Yeast Anticancer Drug Screen. Data for the sgs1 mgt1 strain (AID 161);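 note: 0% = growth of cultures given vehicle only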; conditions: S. cerevisiae sgs1 mgt1 strain, stronger effect = higher value
How it was run: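 This yeast growth screen uses a strain with defined DNA-repair lesions; compound-treated growth is compared with vehicle-treated growth.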

[9] = NCI Yeast Anticancer Drug Screen. Data for the CLN2oe strain (AID 163);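 note: 0% = growth of vehicle-only control cultures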; conditions: S. cerevisiae CLN2oe strain, stronger effect = higher value
How it was run: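 Compounds are applied to yeast harbouring a defined cell-cycle control change; reduced growth compared with vehicle-treated controls gives the value.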

[10] = NCI Yeast Anticancer Drug Screen. Data for the cln2 rad14 strain (AID 165);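 note: 0% = growth equal to vehicle treated cultures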; conditions: S. cerevisiae cln2 rad14 strain, stronger effect = higher value
How it was run: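 Readout is yeast growth inhibition versus vehicle-treated controls, using a strain with cln2 and rad14 alterations exposed to compound.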

[11] = NCI Yeast Anticancer Drug Screen. Data for the bub3 strain (AID 167); conditions: S. cerevisiae bub3 mutant strain, stronger effect = higher value
How it was run: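 Whole-cell yeast assay. The mutant strain was incubated with compounds, and growth inhibition was determined by comparison with vehicle-treated cells.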

[12] = NCI Yeast Anticancer Drug Screen. Data for the wt2 strain (AID 169);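 note: 0% = growth of vehicle-treated yeast cultures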; conditions: S. cerevisiae wt2 strain growth inhibition, stronger effect = higher value
How it was run: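 Against vehicle-treated controls, the growth of yeast exposed to each compound was compared, and the inhibition was recorded.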

[13] = NCI Yeast Anticancer Drug Screen. Data for the mlh1 strain (AID 171);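 note: 0% = growth of vehicle-treated control cultures of the same strain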; conditions: S. cerevisiae mlh1 strain growth inhibition, stronger effect = higher value
How it was run: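 Measured: yeast growth. Reference: vehicle-treated controls. Organism: strain with a defined alteration affecting DNA damage repair or cell cycle control, treated with compound.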

[14] = NCI Yeast Anticancer Drug Screen. Data for the sgs1 strain (AID 173);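 note: 0% = growth of vehicle-only control cultures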; conditions: S. cerevisiae sgs1 mutant, stronger effect = higher value
How it was run: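 Each compound was added to cultures of the altered yeast strain. Growth was recorded, and inhibition was derived by comparison with vehicle controls.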

[15] = NCI Yeast Anticancer Drug Screen. Data for the mlh1 rad18 strain (AID 175); conditions: S. cerevisiae mlh1 rad18 strain growth inhibition, stronger effect = higher value
How it was run: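 Genetically defined yeast (DNA repair-deficient) exposed to compounds; growth inhibition determined relative to vehicle.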

[16] = NCI Yeast Anticancer Drug Screen. Data for the rad18 strain (AID 177); conditions: S. cerevisiae rad18 mutant growth inhibition, stronger effect = higher value
How it was run: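 Vehicle-treated cultures served as the baseline for scoring compound-induced growth inhibition in DNA-repair-mutant yeast.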

[17] = at 5.0 µM (retest, dose inferred, filed as 0.5)
[18] = at 50.0 µM (retest, dose inferred, filed as 5.0)

Measured: growth inhibition

C=C1C(=O)OC2CC1C(OC(C)=O)C/C(C)=C/CC/C(C)=C\CCC2(C)O (stereo unspecified)
24% (inactive) and 99% (active): [8]; [17]
60% (inactive) and 95% (active): [15]; [17]
inactive: [1]; at 1.2 µM -5% | [1]; at 3.7 µM 1% | [1]; at 11.0 µM 15% | [1]; at 33.0 µM 33% | [2]; at 1.2 µM 3% | [2]; at 3.7 µM 11% | [2]; at 11.0 µM 13% | [2]; at 33.0 µM 30% | [3]; at 1.2 µM 15% | [3]; at 3.7 µM 42% | [3]; at 11.0 µM 40% | [3]; at 33.0 µM 31% | [3]; at 100.0 µM 18% | [4]; at 1.2 µM -14% | [4]; at 3.7 µM 3% | [4]; at 11.0 µM 13% | [4]; at 33.0 µM 28% | [5]; at 1.2 µM -3% | [5]; at 3.7 µM 9% | [5]; at 11.0 µM 17% | [5]; at 33.0 µM 40% | [6]; at 1.2 µM 11% | [6]; at 3.7 µM 17% | [6]; at 11.0 µM 23% | [6]; at 33.0 µM 37% | [7]; at 1.2 µM 5% | [7]; at 3.7 µM 17% | [7]; at 11.0 µM 31% | [7]; at 33.0 µM 44% | [9]; at 1.2 µM -17% | [9]; at 3.7 µM 9% | [9]; at 11.0 µM 20% | [9]; at 33.0 µM 13% | [10]; [17] 6% and 31% | [11]; at 1.2 µM 6% | [11]; at 3.7 µM -8% | [11]; at 11.0 µM 4% | [11]; at 33.0 µM 24% | [12]; at 1.2 µM -2% | [12]; at 3.7 µM -4% | [12]; at 11.0 µM 12% | [12]; at 33.0 µM 17% | [13]; at 1.2 µM -5% | [13]; at 3.7 µM 19% | [13]; at 11.0 µM 28% | [13]; at 33.0 µM 51% | [14]; at 1.2 µM 13% | [14]; at 3.7 µM 27% | [14]; at 11.0 µM 40% | [14]; at 33.0 µM 55% | [16]; at 1.2 µM -15% | [16]; at 3.7 µM 1% | [16]; at 11.0 µM 15% | [16]; at 33.0 µM 49%
63% (inactive) and 98% (active): [5]; [18]
active: [1]; at 100.0 µM 88% | [2]; at 100.0 µM 85% | [4]; at 100.0 µM 80% | [5]; at 50.0 µM 81.5% and 88.8% | [5]; at 100.0 µM 86% | [6]; [18] 79% and 99% | [6]; at 50.0 µM 81.7% and 91.2% | [6]; at 100.0 µM 89% | [7]; at 100.0 µM 87% | [8]; at 50.0 µM 71.2% and 87.9% | [9]; at 100.0 µM 85% | [10]; at 50.0 µM 78.8% and 89.3% | [11]; [18] 85% and 99% | [11]; at 50.0 µM 84.5% and 90.7% | [11]; at 100.0 µM 85% | [12]; at 100.0 µM 93% | [13]; at 100.0 µM 89% | [14]; at 100.0 µM 90% | [15]; [18] 97% | [15]; at 50.0 µM 85.5% and 86.8% | [16]; at 100.0 µM 91%
24% (inactive) and 85% (active): [5]; [17]
51% (inactive) and 97% (active): [10]; [18]
36% (inactive) and 90% (active): [11]; [17]
67% (inactive) and 99% (active): [8]; [18]
18% (inactive) and 82% (active): [6]; [17]

C=C(Cl)COC(=O)Nc1cccc(Cl)c1
active: [1]; at 33.0 µM 80% | [1]; at 100.0 µM 97% | [2]; at 100.0 µM 90% | [3]; at 33.0 µM 75% | [3]; at 100.0 µM 84% | [4]; at 100.0 µM 96% | [5]; at 33.0 µM 80% | [5]; [18] 79% | [5]; at 50.0 µM 82% | [5]; at 100.0 µM 97% | [6]; at 100.0 µM 91% | [7]; at 100.0 µM 97% | [9]; at 100.0 µM 94% | [11]; at 100.0 µM 92% | [12]; at 100.0 µM 98% | [13]; at 100.0 µM 97% | [14]; at 100.0 µM 97% | [15]; [18] 80% | [15]; at 50.0 µM 82.5% | [16]; at 100.0 µM 94%
inactive: [1]; at 1.2 µM 3% | [1]; at 3.7 µM 8% | [1]; at 11.0 µM 30% | [2]; at 1.2 µM -1% | [2]; at 3.7 µM -1% | [2]; at 11.0 µM 1% | [2]; at 33.0 µM 13% | [3]; at 1.2 µM 7% | [3]; at 3.7 µM 25% | [3]; at 11.0 µM 52% | [4]; at 1.2 µM -14% | [4]; at 3.7 µM -6% | [4]; at 11.0 µM -11% | [4]; at 33.0 µM 16% | [5]; at 1.2 µM 8% | [5]; at 3.7 µM 27% | [5]; [17] 0% | [5]; at 11.0 µM 58% | [6]; at 1.2 µM -19% | [6]; at 3.7 µM -10% | [6]; [17] -17% | [6]; at 11.0 µM -25% | [6]; at 33.0 µM 0% | [6]; [18] 19% | [6]; at 50.0 µM 3.15% | [7]; at 1.2 µM 1% | [7]; at 3.7 µM 2% | [7]; at 11.0 µM 4% | [7]; at 33.0 µM 39% | [8]; [17] -14% | [8]; [18] 47% | [8]; at 50.0 µM 45% | [9]; at 1.2 µM 0% | [9]; at 3.7 µM -5% | [9]; at 11.0 µM -10% | [9]; at 33.0 µM 3% | [10]; [17] 19% | [10]; [18] 16% | [10]; at 50.0 µM 25.1% | [11]; at 1.2 µM -17% | [11]; at 3.7 µM -17% | [11]; [17] -25% | [11]; at 11.0 µM -8% | [11]; at 33.0 µM 9% | [11]; [18] 18% | [11]; at 50.0 µM 34.4% | [12]; at 1.2 µM -3% | [12]; at 3.7 µM -1% | [12]; at 11.0 µM 1% | [12]; at 33.0 µM 39% | [13]; at 1.2 µM -6% | [13]; at 3.7 µM -1% | [13]; at 11.0 µM 1% | [13]; at 33.0 µM 36% | [14]; at 1.2 µM 0% | [14]; at 3.7 µM 3% | [14]; at 11.0 µM 13% | [14]; at 33.0 µM 63% | [15]; [17] -13% | [16]; at 1.2 µM -1% | [16]; at 3.7 µM -2% | [16]; at 11.0 µM 8% | [16]; at 33.0 µM 55%

O=c1ssc(=Nc2ccccc2)n1-c1ccccc1
inactive: [1]; at 1.2 µM 10% | [1]; at 3.7 µM 9% | [1]; at 11.0 µM 5% | [1]; at 33.0 µM 20% | [1]; at 100.0 µM 62% | [2]; at 1.2 µM -3% | [2]; at 3.7 µM -5% | [2]; at 11.0 µM -4% | [2]; at 33.0 µM 0% | [2]; at 100.0 µM 11% | [3]; at 1.2 µM 6% | [3]; at 3.7 µM 3% | [3]; at 11.0 µM 3% | [3]; at 33.0 µM 32% | [4]; at 1.2 µM 0% | [4]; at 3.7 µM 2% | [4]; at 11.0 µM 0% | [4]; at 33.0 µM 12% | [4]; at 100.0 µM 39% | [5]; at 1.2 µM 9% | [5]; at 3.7 µM 5% | [5]; [17] 23% and 20% | [5]; at 11.0 µM 2% | [5]; at 33.0 µM 29% | [6]; at 1.2 µM -6% | [6]; at 3.7 µM -3%
active: [3]; at 100.0 µM 80% | [5]; [18] 99% | [5]; at 50.0 µM 99.5% and 99% | [5]; at 100.0 µM 72%
